Measured values published in PubChem BioAssay AID602350 (Broad Institute, 2012).
Entries with a potency or affinity are not part of this list. Calls of active or inactive are those of the source.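 The calls were made as follows: active = absorbance falls by 30% or more versus neutral controls, with a potency fitted within twice the top valid dose; inconclusive = no clear call, values can overlap the other calls; inactive = change opposite to expected direction, plus the rest.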

Each molecule was assayed against Protein disulfide-isomerase (Homo sapiens) (UniProt P07237) (assay: inhibition of PDI-driven insulin aggregation – biochemical, turbidity, absorbance, cherry-picked samples, dose response (AID 602350)). Conditions: recombinant PDI insulin aggregation, absorbance 650 nm, 90 min; series mostly up to 19.5 µM.
Protein disulfide-isomerase (Homo sapiens), sequence (P07237 whole entry, looked up): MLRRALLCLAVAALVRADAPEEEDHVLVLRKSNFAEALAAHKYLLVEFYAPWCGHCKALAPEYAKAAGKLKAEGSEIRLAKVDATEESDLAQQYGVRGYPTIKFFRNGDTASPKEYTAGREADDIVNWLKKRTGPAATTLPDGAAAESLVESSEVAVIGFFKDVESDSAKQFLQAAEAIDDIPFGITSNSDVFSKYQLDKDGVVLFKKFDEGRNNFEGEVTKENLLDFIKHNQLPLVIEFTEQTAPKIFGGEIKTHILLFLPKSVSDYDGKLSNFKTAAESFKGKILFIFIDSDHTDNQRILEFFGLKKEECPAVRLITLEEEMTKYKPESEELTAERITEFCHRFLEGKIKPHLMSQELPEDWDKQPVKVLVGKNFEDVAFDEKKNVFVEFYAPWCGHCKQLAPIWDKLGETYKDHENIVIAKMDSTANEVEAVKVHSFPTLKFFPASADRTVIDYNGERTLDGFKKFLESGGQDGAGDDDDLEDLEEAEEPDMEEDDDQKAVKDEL

outcome, inactive:
CN(C)C(=O)CSc1n[nH]c(-c2ccco2)n1
O=S(=O)(Nc1ccc(C(O)(C(F)(F)F)C(F)(F)F)cc1)c1ccc(Cl)c2nonc12
CNC[C@@H]1Oc2c(NS(C)(=O)=O)cccc2C(=O)N([C@@H](C)CO)C[C@H]1C
CCOC(=O)CN(c1ccccc1)S(=O)(=O)c1ccc(F)cc1
CCCCNC(=O)N1CCN(C(=O)C2CCCO2)CC1 (centres undefined)
COCC(=O)N(C)C1(c2nnnn2CCOC(=O)Nc2ccc(Cl)cc2)CCCC1
CCOc1ccc(CCN2C(=O)C(=O)N([C@@H](CC(C)C)CN3CCC[C@@H]3CN3C(=O)C(=O)NC[C@@H]3Cc3ccccc3)C[C@@H]2Cc2ccc(O)cc2)cc1
COc1cccc(NC(=O)CN(C)C(=O)/C=C/c2cc(OC)ccc2OC)c1
COc1ccc(CN(C)C[C@@H]2Oc3ccc(NC(=O)Nc4ccccc4)cc3CC(=O)N([C@H](C)CO)C[C@@H]2C)cc1
O=C(NC(=S)Nc1cccc(NC(=O)c2ccccc2)c1)c1cccc([N+](=O)[O-])c1
COc1ccc(OC)c(CN2CCN(Cc3cc(=O)oc4cc(O)ccc34)CC2)c1
COc1cc(C(C)=O)ccc1OCC(=O)NCCCn1nc(C)cc1C
COc1ccc(C(=O)c2c(C)c3cc(C)ccc3n2CC(O)CN2CCOCC2)cc1 (centres undefined)
Cc1cc(C)cc(CC(=O)N2CCC2(C)C(=O)NS(=O)(=O)c2ccc(Br)cc2)c1 (centres undefined)
C=CC[C@H](CC(=O)N(CCO)Cc1ccccc1)C(=O)N[C@H](COC(=O)[C@@H](CC=C)Cc1ccc(F)cc1)Cc1c[nH]c2ccccc12
CCc1ccc(NC(=O)Nc2ccncc2)cc1
Cc1ccc(C)c(NS(=O)(=O)c2c(C)nn(C)c2C)c1
COc1cc(C2C(C#N)=C(N)Oc3cc(O)ccc32)cc(OC)c1OC (centres undefined)
CCOC(=O)C1(Cc2ccc(O)cc2)NC(c2ccccc2F)C2C(=O)N(C)C(=O)C21 (centres undefined)
CC1CCCN(c2cc3c(cc2[N+](=O)[O-])C(=O)N(c2ccccc2)C3=O)C1 (centres undefined)
CC1CCc2sc(C(=O)N/N=C/C3CCCCC3)cc2C1 (centres undefined)
Cc1noc(C)c1S(=O)(=O)Nc1ccc2c(c1)CC(=O)N([C@H](C)CO)C[C@H](C)[C@H](CN(C)S(C)(=O)=O)O2
Cc1ccc(-n2ncc3c(=O)[nH]c(SCC(=O)N4CCCc5ccccc54)nc32)cc1
CCC1Nc2ncnc(N3CCCCC3)c2N(Cc2ccc(C)cc2)C1=O (centres undefined)
CCOC(=O)C1(C)CCCN(C(=O)c2cccc(Cl)c2)C1 (centres undefined)
O=C(O)c1ccccc1Cc1ccc(F)c2ccccc12
O=c1[nH]c(C2CCN(S(=O)(=O)c3ccc(C(F)(F)F)cc3)CC2)nc2c1nnn2Cc1ccc(F)cc1
COCc1[nH][nH]c(=O)c1C=Nc1ccc(F)cc1F
Cc1cc(NC(=O)CSc2[nH]c(=O)cc(C(F)(F)F)c2C#N)no1
CC1(C(=O)N2CCCCC2)CCN1C(=O)Cc1ccc(-c2ccccc2)cc1 (centres undefined)
CC[C@]12c3[nH]c4cc(-c5ccco5)ccc4c3CCN1C(=O)[C@@H](CC(=O)NCc1ccco1)C[C@@H]2C(=O)N1CCN(C(=O)c2ccco2)CC1
O=C(Nc1oc2ccccc2c(=O)c1-c1ccc(Cl)cc1)c1ccco1
Cc1ccc(O)c(NC(=O)CSc2n[nH]c(-c3ccccc3)n2)c1
FC(F)(F)c1cccc(NC(=S)NCc2ccccn2)c1
COc1c(Br)cc(C(N)=O)cc1OCc1ccccc1
N#Cc1ccccc1CSc1nnc(Cc2ccccc2)o1
O=C(O)CCc1ccc(-c2cccs2)n1NC(=O)c1ccco1
Cc1noc(C)c1S(=O)(=O)Nc1ccc2c(c1)CC(=O)N([C@H](C)CO)C[C@@H](C)[C@H](CN(C)S(=O)(=O)c1ccc(F)cc1)O2
Cc1noc(C)c1-c1ccc(C(=O)NCc2ccc(Cl)cc2)c2occc12
